# Reference: PubChem BioAssay
# Where “and” joins values, the source holds several entries; their conditions need not be identical. Equal entries are not always repeated. Calls of active or inactive are those of the source. Unless noted, no stated cut-off is given here; in the data, active means inhibition above about 80%; inactive means the rest.
# Assays:
# [1] = polyglutamine-triggered caspase-3 activation inhibitors, cell-based (AID 1583); conditions: polyglutamine-induced caspase-3 activation, cell assay; stronger effect = higher value;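 tested at 10 µM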
# [2] = LFS_MB_1R medulloblastoma cell growth inhibition, synergistic combos for chromothripsis tumors, cisplatin or BGB combos (AID 1671452); conditions: LFS_MB_1R medulloblastoma cells, stronger effect = higher value;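 further: cells exposed for 96 hours before readout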
# [3] = CRL2098 osteosarcoma cell growth inhibition, synergistic combos for chromothripsis tumors, BGB or cisplatin IC20 combos (AID 1671454); conditions: CRL2098 osteosarcoma cells, drug combinations, stronger effect = higher value;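 further: cells exposed for 96 h before readout; 0% = vehicle DMSO and 100% = killing by high DMSO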
# [4] = HD-MB03 medulloblastoma cell growth inhibition, synergistic combos for chromothripsis tumors, BGB or cisplatin IC20 combos (AID 1671455; in the data active means inhibition above about 83%;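 further: 0% = vehicle DMSO and 100% = high DMSO as cytotoxic control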); conditions: HD-MB03 medulloblastoma cells, stronger effect = higher value
# [5] = UWB1.289 ovarian carcinoma cell growth inhibition, synergistic combos for chromothripsis tumors, BGB or cisplatin combos (AID 1671456); conditions: UWB1.289 ovarian carcinoma cells, stronger effect = higher value;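 further: cells exposed to compound for four days; 0% = vehicle DMSO and 100% = killing by high DMSO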
# [6] = LFS_MB_2R medulloblastoma cell growth inhibition, synergistic combos for chromothripsis tumors, cisplatin combos (AID 1671457); conditions: LFS_MB_2R medulloblastoma cells, stronger effect = higher value;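 further: cells exposed to compound for four days before readout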
# [7] = MDA-MB-436 breast carcinoma cell growth inhibition, synergistic combos for chromothripsis tumors, BGB or cisplatin combos (AID 1671458; call rule not given here;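 further: cells exposed for 96 hours; 0% = vehicle DMSO and 100% = killing by high DMSO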); conditions: MDA-MB-436 breast carcinoma growth inhibition, drug combinations, stronger effect = higher value
# [8] = UWB1.289_BRCA1 ovarian cancer growth, cell-based, BGB or cisplatin combinations (AID 1671459); conditions: UWB1.289 BRCA1 ovarian carcinoma, drug combinations, stronger effect = higher value
# [9] = human astrocyte viability loss, single and combined drugs, cytotoxicity control for chromothriptic childhood tumor combination screen, cell-based, BGB or cisplatin IC20 combos (AID 1671460); conditions: Human astrocytes, drug combinations, stronger effect = higher value;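 further: cells exposed to compounds for 96 hours before viability readout; 0% = vehicle and 100% = killing control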
# [10] = growth inhibition of BT084 medulloblastoma cells, cell-based, ICGC_MB145, cisplatin and BGB IC40 combos (AID 1671461); conditions: drug combinations, stronger effect = higher value;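 further: cells exposed to drugs for 96 hours; 0% = vehicle DMSO and 100% = high DMSO full killing control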
# [11] = growth inhibition of RCMB18 medulloblastoma cells, cell-based, cisplatin and BGB IC40 combos (AID 1671462); conditions: stronger effect = higher value;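 further: cells exposed to compound for four days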
# [12] = growth inhibition of CRL1545 osteosarcoma cells, cell-based, cisplatin and BGB IC20 combos (AID 1671464); conditions: stronger effect = higher value;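 further: cells exposed to compound for 96 hours before readout; 0% = vehicle DMSO and 100% = high DMSO killing control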
# [13] = molecular target: Mitogen-activated protein kinase 7 (Homo sapiens) (UniProt Q13164); assay: ERK5 transactivation activators in reporter cells, primary screen, cell-based, HTS (AID 1508626;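 active means luciferase signal above three times the same-plate solvent-only control wells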;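 further: luciferase driven by Gal4-ERK5 fusion binding five Gal4 sites before minimal TATA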); conditions: HeLa Gal4-ERK5 transactivation, 18 h, at 5 µM, stronger effect = higher value
# [14] = measured here: combination with BGB IC40, at 0.05 µM
# [15] = measured here: combination with cisplatin, at 0.5 µM
# [16] = measured here: combination with cisplatin, at 5 µM
# [17] = measured here: combination with BGB at IC20, at 0.5 µM
# [18] = measured here: combination with cisplatin at IC20, at 0.5 µM
# [19] = measured here: combo with BGB at IC20, at 0.5 µM
# [20] = measured here: combo with cisplatin at IC20, at 0.5 µM
# [21] = measured here: inhibition with BGB combination, at 0.05 µM
# [22] = measured here: inhibition with cisplatin combination, at 0.05 µM
# [23] = measured here: BGB combination, at 0.5 µM
# [24] = measured here: BGB combination, at 5 µM
# [25] = measured here: cisplatin combination, at 0.5 µM
# [26] = measured here: cisplatin combination, at 5 µM
# [27] = BGB combination, concentration series, at 5 µM
# [28] = cisplatin combination, concentration series, at 5 µM
# [29] = measured here: combo with BGB IC20, at 0.5 µM
# [30] = measured here: combo with cisplatin IC20, at 0.5 µM
# [31] = cisplatin combination, at 0.5 µM
# [32] = measured here: BGB IC40 combination 0.05 uM, at 0.05 µM
# [33] = measured here: BGB IC40 combination, at 0.05 µM
# [34] = measured here: with BGB IC20 combination, at 0.5 µM
# [35] = measured here: with cisplatin IC20 combination, at 0.5 µM
# Chain of Mitogen-activated protein kinase 7 (Homo sapiens) (Q13164 whole entry, looked up, the tested form may be a part): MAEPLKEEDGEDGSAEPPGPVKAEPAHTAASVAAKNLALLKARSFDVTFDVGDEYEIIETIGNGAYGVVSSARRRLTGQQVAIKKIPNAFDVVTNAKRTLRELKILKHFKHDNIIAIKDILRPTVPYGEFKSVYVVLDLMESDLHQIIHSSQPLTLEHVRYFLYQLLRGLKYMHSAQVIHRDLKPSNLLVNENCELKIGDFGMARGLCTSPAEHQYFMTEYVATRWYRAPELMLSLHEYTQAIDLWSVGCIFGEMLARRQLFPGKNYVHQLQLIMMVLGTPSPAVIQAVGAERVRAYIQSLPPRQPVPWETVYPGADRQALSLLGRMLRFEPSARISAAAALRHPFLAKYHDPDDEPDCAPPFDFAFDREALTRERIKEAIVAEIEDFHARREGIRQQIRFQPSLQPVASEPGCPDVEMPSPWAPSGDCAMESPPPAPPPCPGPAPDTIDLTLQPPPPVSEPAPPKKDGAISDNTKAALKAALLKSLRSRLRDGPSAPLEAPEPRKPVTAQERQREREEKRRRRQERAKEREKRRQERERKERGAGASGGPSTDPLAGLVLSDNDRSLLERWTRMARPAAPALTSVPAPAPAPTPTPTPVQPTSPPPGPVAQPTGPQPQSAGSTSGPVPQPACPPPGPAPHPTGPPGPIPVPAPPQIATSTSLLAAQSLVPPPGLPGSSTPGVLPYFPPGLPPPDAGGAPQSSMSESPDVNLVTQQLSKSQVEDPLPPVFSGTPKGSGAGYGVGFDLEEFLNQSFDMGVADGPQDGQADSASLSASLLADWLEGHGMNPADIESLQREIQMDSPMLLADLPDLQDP
smiles,measurement,setting,value
N.N.O=C(O)C1(C(=O)O)CCC1.[Pt],inhibition,[1],-4.65%
same,inhibition,[2]; at 0.5 µM,-35.7% (inactive) and -31.6% (inactive)
same,inhibition,[2]; [14],-53% and -34.9%
same,inhibition,[2]; [15],-6.08% and -36.3%
same,inhibition,[2]; [16],-14.9% and -37.2%
same,inhibition,[3]; at 0.5 µM,-63.4% (inactive) and -87.5% (inactive)
same,inhibition,[3]; [17],-18.4% and -56.5%
same,inhibition,[3]; [18],-78.6% and -134%
same,inhibition,[4]; at 0.5 µM,-1.12% (inactive) and -17.2% (inactive)
same,inhibition,[4]; [19],0.288% and -20.6%
same,inhibition,[4]; [20],4.09% and -19.6%
same,inhibition,[5]; at 0.5 µM,-2.74% (inactive) and -5.32% (inactive)
same,inhibition,[5]; [21],42.2% and -5.66%
same,inhibition,[5]; [22],-17.5% and -30.7%
same,inhibition,[6]; at 0.5 µM,-25.7% (inactive) and -8.57% (inactive)
same,inhibition,[6]; [15],-29.8% and -25.9%
same,inhibition,[6]; [16],-19% and -16.7%
same,inhibition,[7]; at 0.5 µM,-21.7% (inactive) and -6.11% (inactive)
same,inhibition,[7]; [23],-33.8% and -15%
same,inhibition,[7]; [24],3.84% and 2.53%
same,inhibition,[7]; [25],-26.3% and -12.4%
same,inhibition,[7]; [26],14% and 17.8%
same,inhibition,[8]; [27],2.03% and 5.93%
same,inhibition,[8]; at 0.5 µM,-15.7% (inactive) and -7.62% (inactive)
same,inhibition,[8]; [28],29.9% and 24.6%
same,inhibition,[9]; at 0.5 µM,-6.9% (inactive) and 14.2% (inactive)
same,inhibition,[9]; [29],-5.7% and 11.6%
same,inhibition,[9]; [30],-6.14% and 19.2%
same,inhibition,[10]; at 0.5 µM,-21% (inactive) and -15.1% (inactive)
same,inhibition,[10]; [31],-2.17% and -35.9%
same,inhibition,"[10]; cisplatin combination, at 5 µM",-41.8% and -20.7%
same,inhibition,[10]; [32],-10.5% and -37.9%
same,inhibition,"[10]; single agent, at 5 µM",-52.9% and -21.2%
same,inhibition,[11]; at 0.5 µM,-27.3% (inactive) and -19.1% (inactive)
same,inhibition,"[11]; cisplatin combo, at 5 µM",-0.537% and -4.06%
same,inhibition,[11]; [33],-23.2% and -16.9%
same,inhibition,[11]; [15],-19.3% and -17.8%
same,inhibition,"[11]; single agent, at 5 µM",-46.1% and -19.1%
same,inhibition,[12]; at 0.5 µM,-31.3% (inactive) and -52.7% (inactive)
same,inhibition,[12]; [34],-4.25% and -43.2%
same,inhibition,[12]; [35],-44.9% and -60%
same,inhibition,"[12]; single agent, at 0.05 µM",-23.7% and -50.6%
same,inhibition,"[12]; single agent, at 5 µM",3.56% and 6.67%
O=C(Nc1ccncc1)c1cc([N+](=O)[O-])ccc1Cl,inhibition,[2]; at 0.5 µM,-23.9% (inactive)
same,inhibition,[2]; [14],-37.5%
same,inhibition,[2]; [15],-9.6%
same,inhibition,[2]; [16],54.5%
same,inhibition,[3]; at 0.5 µM,-65.5% (inactive)
same,inhibition,[3]; [17],-72.7%
same,inhibition,[3]; [18],-82.6%
same,inhibition,[4]; at 0.5 µM,-11.5% (inactive)
same,inhibition,[4]; [19],-10.4%
same,inhibition,[4]; [20],-13.5%
same,inhibition,[5]; at 0.5 µM,-6.23% (inactive)
same,inhibition,[5]; [21],-27.4%
same,inhibition,[5]; [22],-17%
same,inhibition,[6]; at 0.5 µM,-23.4% (inactive)
same,inhibition,[6]; [15],-14.6%
same,inhibition,[6]; [16],-37.5%
same,inhibition,[7]; at 0.5 µM,-25.3% (inactive)
same,inhibition,[7]; [23],-15.4%
same,inhibition,[7]; [24],-30%
same,inhibition,[7]; [25],-47.1%
same,inhibition,[7]; [26],-23.8%
same,inhibition,[8]; [27],-19.1%
same,inhibition,[8]; at 0.5 µM,-17.7% (inactive)
same,inhibition,[8]; [28],-9.35%
same,inhibition,[9]; at 0.5 µM,-9.91% (inactive)
same,inhibition,[9]; [29],0.843%
same,inhibition,[9]; [30],-18.4%
same,inhibition,[10]; at 0.5 µM,-26.5% (inactive)
same,inhibition,[10]; [31],-23.3%
same,inhibition,"[10]; cisplatin combination, at 5 µM",-134%
same,inhibition,[10]; [32],-33.5%
same,inhibition,"[10]; single agent, at 5 µM",23.7%
same,inhibition,[11]; at 0.5 µM,-25.9% (inactive)
same,inhibition,"[11]; cisplatin combo, at 5 µM",23.7%
same,inhibition,[11]; [33],-24.6%
same,inhibition,[11]; [15],-52.5%
same,inhibition,"[11]; single agent, at 5 µM",-3.16%
same,inhibition,[12]; at 0.5 µM,6.35% (inactive)
same,inhibition,[12]; [34],-12.9%
same,inhibition,[12]; [35],14.6%
same,inhibition,"[12]; single agent, at 0.05 µM",-34.7%
same,inhibition,"[12]; single agent, at 5 µM",-4.08%
CN1CCc2cccc3c2[C@H]1Cc1ccc(O)c(O)c1-3,luciferase signal,[13],48 AU (inactive)
